Assay results reported in PubChem BioAssay.
“And” between values parts separate entries of the source, which are not always exact repeats. Identical values can stand only once. The source made the active and inactive calls. Unless noted, no rule for the calls is given here.

Key:
[1] = stimulators of nuclear beta-catenin in C2C12, primary screen, imaging, WNT3A-conditioned medium, mouse C2C12, NPC library (AID 1117326; in the data active = nuclear beta-catenin stimulation mostly above about 4.2%, no sharp cut-off; inactive = mostly below about 10%); settings: stronger effect = higher value
[2] = stimulators of insulin release from INS-1E, primary screen, cell-based, 5 mM glucose, NPC library (AID 1117329;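 active = compound raises insulin release from rat beta cells at 5 mM glucose, no numeric limit stated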); settings: rat INS-1E insulin secretion, at 10 µM, stronger effect = higher value
[3] = growth inhibition of GSK3B-pretreated HCT116 cells – cell-based, CellTiter-Glo, 0.2 to 20 µM (AID 1117336;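 active = compounds lowering colon cancer cell viability after pretreatment blocking the GSK3B kinase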); settings: HCT116 viability after GSK3B inhibitor, at 20 µM, stronger effect = higher value
[4] = inhibition of endothelial tube formation, primary screen, imaging, VEGF stimulated, CD31 staining, tube area, NPC library (AID 1117340;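 active = compound that reduces growth-factor-driven endothelial tube area in a mixed cell culture, no cutoff stated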); settings: VEGF-stimulated ADSC/ECFC co-culture, at 10 µM, stronger effect = higher value
[5] = glucagon-like peptide 1 release enhancers, primary assay, NCI-H716 cell line, NPC library (AID 1117341;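 active = compound raises GLP1 secretion from the human gut endocrine cells, with no numeric limit stated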); settings: NCI-H716 cells, at 10 µM, stronger effect = higher value
[6] = HCT116 colon cancer cell growth inhibition, primary screen, CellTiter-Glo luminescence, NPC library (AID 1117342;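 active = compounds that lower survival of HCT116 colon cancer cells in the luminescence readout, no numeric limit stated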); settings: at 20 µM (top of the series)
[7] = CellTiter-Glo luminescent readout of SW480 viability loss, NPC library primary (AID 1117343;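 active = compounds that lower viability of the colon cancer cells in the luminescence readout, with no numeric limit stated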); settings: CellTiter-Glo luminescence; at 20 µM (top of the series)
[8] = decreased DLD-1 cellular survival, CellTiter-Glo luminescent readout, NPC compound collection, primary HTS (AID 1117346;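 active = compounds that lower survival of DLD-1 colon cancer cells in the luminescence readout, no cutoff given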); settings: DLD-1 viability, CellTiter-Glo luminescence; at 20 µM (top of the series)
[9] = biological target: 6-phosphogluconate dehydrogenase, decarboxylating (Homo sapiens) (UniProt P52209); experiment: 6PGD enzyme inhibitors, primary screen, biochemical, human, recombinant enzyme, NADPH absorbance (AID 1159550;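 active = at least 20% inhibition of 6-phosphogluconate dehydrogenase activity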); settings: recombinant 6PGD, NADPH absorbance 341 nm; at 10 µM; stronger effect = higher value
6-phosphogluconate dehydrogenase, decarboxylating (Homo sapiens), sequence (P52209 whole entry, looked up): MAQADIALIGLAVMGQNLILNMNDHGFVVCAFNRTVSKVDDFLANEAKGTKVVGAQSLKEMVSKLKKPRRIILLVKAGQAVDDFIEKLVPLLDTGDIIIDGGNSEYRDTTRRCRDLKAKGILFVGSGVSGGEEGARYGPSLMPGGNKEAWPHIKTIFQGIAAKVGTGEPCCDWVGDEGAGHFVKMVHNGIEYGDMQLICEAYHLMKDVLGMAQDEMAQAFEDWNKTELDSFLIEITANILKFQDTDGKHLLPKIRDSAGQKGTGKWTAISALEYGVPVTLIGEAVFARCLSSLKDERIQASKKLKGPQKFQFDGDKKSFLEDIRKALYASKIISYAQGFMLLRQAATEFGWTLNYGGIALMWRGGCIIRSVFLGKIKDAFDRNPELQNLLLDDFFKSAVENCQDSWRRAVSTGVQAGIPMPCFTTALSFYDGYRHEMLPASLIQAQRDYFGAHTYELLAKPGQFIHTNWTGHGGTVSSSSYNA

[10] = differential killing of epithelial or mesenchymal cells, primary screen, imaging, PC-3E GFP, TEM4-18 mCherry, co-culture (AID 1345086;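 active = compounds killing one labelled cell type while sparing the other, by normalised counts and ratio limits, not self-fluorescent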;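 as to all read-outs here: cells exposed to compound for 72 h before imaging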;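 as to red/green cell ratio (normalised): normalised mesenchymal count divided by normalised epithelial count so high means epithelial killing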); settings: imaging cell counts, at 1 µM; for red/green cell ratio (normalised): actives lie on both sides
[11] = tested on: Aerobactin synthetase IucA (Klebsiella pneumoniae hvKP1); experiment: Biochemical IucA enzyme inhibition primary screen of the Spectrum library (AID 1346200); settings: malachite green pyrophosphate, A620, at 8 µM, stronger effect = lower value;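 also: 100% = wells without compound and 0% = wells lacking enzyme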
[12] = sensitizers of A549 cells to miR-34 induction, primary screen, imaging, A549 dox-inducible miR-34, nuclei and caspase counts (AID 1347080;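 active = compounds whose cell count with miR-34 switched on is under 0.7 times the count with it off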); settings: A549 miR-34 inducible, Hoechst nuclei count, 48 h
[13] = biological target: NAD(+) hydrolase SARM1 (Homo sapiens) (UniProt Q6SZW1); experiment: SARM1 TIR NADase inhibitors, cell lysate, NAD-Glo luminescence (AID 1508614;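 active = compound whose remaining NAD level is above about 45 nM, limit read from the data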;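 also: higher remaining NAD means stronger inhibition of SARM1 NADase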); settings: SAM-TIR HEK293T lysate NADase, at 1 µM, stronger effect = higher value
NAD(+) hydrolase SARM1 (Homo sapiens), sequence (Q6SZW1 whole entry, looked up, the tested form may be a part): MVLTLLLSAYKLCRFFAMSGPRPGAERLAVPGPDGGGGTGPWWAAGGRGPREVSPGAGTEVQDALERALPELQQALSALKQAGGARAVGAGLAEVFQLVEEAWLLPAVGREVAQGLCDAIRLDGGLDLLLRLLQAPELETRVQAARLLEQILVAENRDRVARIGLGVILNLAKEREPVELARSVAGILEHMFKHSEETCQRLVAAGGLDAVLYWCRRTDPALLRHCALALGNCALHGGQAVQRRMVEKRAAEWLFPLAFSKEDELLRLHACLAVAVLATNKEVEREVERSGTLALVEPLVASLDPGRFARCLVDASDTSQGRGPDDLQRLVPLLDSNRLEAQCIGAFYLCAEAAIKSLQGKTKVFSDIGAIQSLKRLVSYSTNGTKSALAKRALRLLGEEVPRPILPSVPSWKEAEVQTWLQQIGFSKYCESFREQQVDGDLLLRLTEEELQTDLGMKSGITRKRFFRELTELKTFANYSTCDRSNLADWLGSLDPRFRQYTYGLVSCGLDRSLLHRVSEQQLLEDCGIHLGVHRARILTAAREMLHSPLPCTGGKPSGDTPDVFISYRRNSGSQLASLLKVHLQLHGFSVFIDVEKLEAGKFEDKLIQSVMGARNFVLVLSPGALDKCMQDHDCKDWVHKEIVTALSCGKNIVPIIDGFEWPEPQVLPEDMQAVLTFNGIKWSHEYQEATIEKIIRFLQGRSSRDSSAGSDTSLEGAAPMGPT

[14] = biological target: Mitogen-activated protein kinase 7 (Homo sapiens) (UniProt Q13164); experiment: ERK5 transactivation activators in reporter cells, primary screen, cell-based, HTS (AID 1508626;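 active = luciferase signal above three times the same-plate solvent-only control wells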;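 also: luciferase driven by Gal4-ERK5 fusion binding five Gal4 sites before minimal TATA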); settings: HeLa Gal4-ERK5 transactivation, 18 h, at 5 µM, stronger effect = higher value
Mitogen-activated protein kinase 7 (Homo sapiens), sequence (Q13164 whole entry, looked up, the tested form may be a part): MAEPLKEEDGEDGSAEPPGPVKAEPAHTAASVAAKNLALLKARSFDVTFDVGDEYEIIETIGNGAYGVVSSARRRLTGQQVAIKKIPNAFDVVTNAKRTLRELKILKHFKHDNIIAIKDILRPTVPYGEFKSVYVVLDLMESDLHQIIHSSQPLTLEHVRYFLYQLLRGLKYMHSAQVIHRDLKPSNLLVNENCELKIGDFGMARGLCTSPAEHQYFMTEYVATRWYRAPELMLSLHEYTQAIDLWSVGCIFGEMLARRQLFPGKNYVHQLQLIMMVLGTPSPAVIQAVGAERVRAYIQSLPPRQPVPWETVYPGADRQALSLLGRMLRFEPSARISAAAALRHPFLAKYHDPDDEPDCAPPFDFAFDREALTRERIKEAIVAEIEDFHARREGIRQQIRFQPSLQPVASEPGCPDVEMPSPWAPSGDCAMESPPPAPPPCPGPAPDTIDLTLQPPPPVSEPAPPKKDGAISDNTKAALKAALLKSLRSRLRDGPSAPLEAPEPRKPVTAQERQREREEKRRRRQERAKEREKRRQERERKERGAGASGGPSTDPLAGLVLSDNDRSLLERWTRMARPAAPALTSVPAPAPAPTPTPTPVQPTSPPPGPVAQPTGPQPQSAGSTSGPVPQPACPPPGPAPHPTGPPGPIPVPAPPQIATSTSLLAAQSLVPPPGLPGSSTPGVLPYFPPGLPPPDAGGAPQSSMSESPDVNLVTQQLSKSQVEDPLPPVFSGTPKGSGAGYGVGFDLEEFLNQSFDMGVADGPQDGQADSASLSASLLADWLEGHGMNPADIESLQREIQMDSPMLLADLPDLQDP

[15] = hESC survival regulators, cell-based (AID 493140); settings: human embryonic stem cell survival screen; stronger effect = higher value;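 also: cells exposed to compounds for four days before counting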
[16] = liver-stage malaria parasite growth inhibition, primary screen, cell-based, HepG2, luciferase luminescence, HepG2 viability (AID 624349; in the data active = parasite load remaining mostly below about 12%, no sharp cut-off; inactive = mostly above about 10%;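 also: 100% = mean of DMSO negative control wells on the same plate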); settings: P. berghei liver stage in HepG2, luciferase luminescence, concentration not given here; parasite load remaining: stronger effect = lower value; viability: measured here: HepG2 viability without parasites
[17] = tested on: Aerobactin synthetase IucA (Klebsiella pneumoniae, hypervirulent); experiment: IucA enzyme inhibition, biochemical, LOPAC library, absorbance readout (AID 1346212); settings: IucA enzyme assay, absorbance (OD) readout; stronger effect = lower value; concentration not given here;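 also: 100% = no compound wells and 0% = no enzyme wells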
[18] = survival rescue of mitochondrial mutant cells in low glucose, primary screen, MELAS cybrids, Rieske KO mouse fibroblasts, CellTiter-Glo (AID 1508586;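 active = mean z-score across replicates of 1.96 or higher in either the MELAS or the Rieske mutant cell line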;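 also: z relative to plate mean and SD of compound and empty wells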)
[19] = viability rescue of complex I mutant cybrids, primary screen, cell-based, galactose medium, ATP luminescence (AID 1645843;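 active = z-score of at least 1.8 in each of two replicates, scored against plate mean and spread of sample wells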;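 also: positive z means more ATP and so rescue of galactose-driven cybrid death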); settings: complex I mutant cybrid cells, 72 h, stronger effect = higher value
[20] = measured here: epithelial PC-3E GFP cell survival
[21] = measured here: mesenchymal TEM4-18 mCherry cell survival
[22] = measured here: relative caspase fold change +Dox/-Dox
[23] = measured here: total cells with miR-34 induction, stronger effect = lower value
[24] = measured here: total cells without miR-34 induction
[25] = MELAS cybrid survival, CellTiter-Glo 48 h, stronger effect = higher value
[26] = Rieske KO mouse fibroblast survival, CellTiter-Glo 72 h

CCOP(=S)(OCC)Oc1cc(C)nc(C(C)C)n1
1.33: fold change [12, 22]
1: normalised cell number [10, 20] | normalised cell number [10, 21]
inactive: nuclear beta-catenin stimulation ([1]; at 10 µM) -0.5% | insulin secretion stimulation [2] 0.4% | viability decrease [3] -71.8% | tube area decrease [4] 0.2% | GLP1 secretion stimulation [5] -1.4% | inhibition of viability [6] 11.6% | viability decrease (inhibition) [7] 34% | viability decrease (inhibition) [8] 2.6% | inhibition [9] -22.8% | red/green cell ratio (normalised) [10] 1 | activity remaining [11] 77.6% | fold change ([12]; stronger effect = lower value) 0.932 | remaining NAD [13] 10 nM
9830: cell count [12, 24]
0.1%: nuclear beta-catenin stimulation ([1]; stimulation, at 2 µM)
9160: cell count [12, 23]

CCOP(=S)(OCC)Oc1ccc2c(C)c(Cl)c(=O)oc2c1
inactive: nuclear beta-catenin stimulation ([1]; at 10 µM) 8.6% | insulin secretion stimulation [2] -1.3% | viability decrease [3] -12.5% | GLP1 secretion stimulation [5] 2.3% | inhibition of viability [6] -16% | viability decrease (inhibition) [7] -55% | viability decrease (inhibition) [8] -8.8% | inhibition [9] 6.24% | red/green cell ratio (normalised) [10] 1.09 | fold change ([12]; stronger effect = lower value) 0.908 | remaining NAD [13] 10 nM | luciferase signal [14] 72 AU
8520: cell count [12, 23]
0.91: normalised cell number [10, 20]
9380: cell count [12, 24]
active: tube area decrease [4] 41%
1.6%: nuclear beta-catenin stimulation ([1]; stimulation, at 2 µM)
1.03: fold change [12, 22]
0.99: normalised cell number [10, 21]

CCNc1nc(Cl)nc(NCC)n1
2.2%: nuclear beta-catenin stimulation ([1]; stimulation, at 2 µM)
inactive: nuclear beta-catenin stimulation ([1]; at 10 µM) 0.8% | insulin secretion stimulation [2] -1.4% | viability decrease [3] -15.2% | tube area decrease [4] 8.9% | GLP1 secretion stimulation [5] 1.7% | inhibition of viability [6] 3.93% | viability decrease (inhibition) [7] -14.9% | viability decrease (inhibition) [8] -16.6% | inhibition [9] 4.55% | activity remaining [11] 94.3% | luciferase signal [14] 52 AU

C[C@@H]1O[C@@H](O[C@H]2C[C@@H](O)[C@]3(CO)[C@H]4[C@H](O)C[C@]5(C)[C@@H](C6=CC(=O)OC6)CC[C@]5(O)[C@@H]4CC[C@]3(O)C2)[C@H](O)[C@H](O)[C@H]1O
345 and 529 and 320: cell count [12, 23]
-1.2%: nuclear beta-catenin stimulation ([1]; stimulation, at 2 µM)
-0.329: z-score [18, 26]
active: viability decrease [3] 84.8% | tube area decrease [4] 112% | inhibition of viability [6] 56.6% | viability decrease (inhibition) [7] 61% | viability decrease (inhibition) [8] 77.4% | z-score [18, 25] 2.21
inactive: survival [15] 1.08 | parasite load remaining [16] -1.77% and 5.6% and -0.23% | nuclear beta-catenin stimulation ([1]; at 10 µM) 0% | insulin secretion stimulation [2] 5.8% | GLP1 secretion stimulation [5] 9.2% | inhibition [9] -10.9% | remaining activity [17] 109% | fold change ([12]; stronger effect = lower value) 0.999 and 0.916 and 0.73 | remaining NAD [13] 10 nM | luciferase signal [14] 16 AU | z-score [19] -1.23 and -2.25
0.275 and 1.45 and 1.97: fold change [12, 22]
38.8% and 25.7% and 34%: viability [16]
346 and 578 and 438: cell count [12, 24]

CNC(C)(C)Cc1ccccc1
0.92: normalised cell number [10, 20]
104% and 88.4% and 81%: viability [16]
inactive: survival [15] 4.83 | parasite load remaining [16] 104% and 157% and 55.8% | nuclear beta-catenin stimulation ([1]; at 10 µM) -2.4% | insulin secretion stimulation [2] 2.7% | viability decrease [3] -16.7% | tube area decrease [4] -0.3% | GLP1 secretion stimulation [5] 1.1% | inhibition of viability [6] 0.43% | viability decrease (inhibition) [7] 15.4% | viability decrease (inhibition) [8] -5.3% | inhibition [9] -16.6% | red/green cell ratio (normalised) [10] 1.08 | activity remaining [11] 99.6% | fold change ([12]; stronger effect = lower value) 0.876 and 0.893 | z-score [18, 25] -0.189 | remaining NAD [13] 10 nM | luciferase signal [14] 56 AU
0.7%: nuclear beta-catenin stimulation ([1]; stimulation, at 2 µM)
-0.596: z-score [18, 26]
8510 and 12200: cell count [12, 24]
1.32 and 3.57: fold change [12, 22]
7450 and 10900: cell count [12, 23]
1: normalised cell number [10, 21]

CC[n+]1c(-c2ccccc2)c2cc(N)ccc2c2ccc(N)cc21
83.5%: viability [16]
0.31: normalised cell number [10, 20]
inactive: parasite load remaining [16] 116% | nuclear beta-catenin stimulation ([1]; at 10 µM) 17.6% | insulin secretion stimulation [2] 2.1% | tube area decrease [4] 29.5% | GLP1 secretion stimulation [5] -2.8% | inhibition [9] 7.37% | red/green cell ratio (normalised) [10] 2.8 | activity remaining [11] 95.2% | remaining NAD [13] 10 nM | luciferase signal [14] 104 AU
0.87: normalised cell number [10, 21]
active: viability decrease [3] -24.6% | inhibition of viability [6] 79.1% | viability decrease (inhibition) [7] 52.1% | viability decrease (inhibition) [8] 83.7%
1%: nuclear beta-catenin stimulation ([1]; stimulation, at 2 µM)

Cc1cccc(C)c1NC1=NCCCS1
1.27: normalised cell number [10, 21]
1.1: normalised cell number [10, 20]
-0.0574 and -0.344 and 0.356: z-score [18, 26]
1.8%: nuclear beta-catenin stimulation ([1]; stimulation, at 2 µM)
inactive: survival [15] 6.75 | nuclear beta-catenin stimulation ([1]; at 10 µM) 0.7% | insulin secretion stimulation [2] 3.2% | viability decrease [3] -8.6% | tube area decrease [4] -3.5% | GLP1 secretion stimulation [5] 1.7% | inhibition of viability [6] 10.6% | viability decrease (inhibition) [7] -13.1% | viability decrease (inhibition) [8] 2.9% | inhibition [9] -17.7% | red/green cell ratio (normalised) [10] 1.15 | activity remaining [11] 116% | remaining activity [17] 121% | z-score [18, 25] -0.333 and 0.534 and -0.793 | remaining NAD [13] 10 nM | luciferase signal [14] 36 AU | z-score [19] 0.22 and 0.48

C=C(C)[C@H]1CN[C@H](C(=O)O)[C@H]1CC(=O)O
1.5%: nuclear beta-catenin stimulation ([1]; stimulation, at 2 µM)
inactive: nuclear beta-catenin stimulation ([1]; at 10 µM) 0% | insulin secretion stimulation [2] -1.6% | viability decrease [3] 3.4% | tube area decrease [4] -7.3% | GLP1 secretion stimulation [5] -2% | inhibition of viability [6] -16% | viability decrease (inhibition) [7] -0.1% | viability decrease (inhibition) [8] -1.8% | inhibition [9] 2.88% | remaining activity [17] 119% | fold change ([12]; stronger effect = lower value) 1.1 and 0.956 | fold change ([12]; stronger effect = lower value, cell number ratio, induced over uninduced) 0.95 | remaining NAD [13] 10 nM | luciferase signal [14] 68 AU | z-score [19] 0.445 and 0.325
1.24 and 0.883 and 0.751: fold change [12, 22]
9620 and 5900 and 8660: cell count [12, 24]
10600 and 5610 and 8280: cell count [12, 23]
